Screens (PubChem)
Sampled rows, rich in hits. Any-hit rate of the full collection: about 28%.
DAT uptake mod: changed hDAT dopamine uptake under cocaine IC80, either direction, primary screen, cocaine antagonist project, cell-based, LLC-PK1 hDAT, [14C]-dopamine uptake, MLSMR. LLC-PK1 hDAT cells, [14C]-dopamine uptake with cocaine IC80; actives deviate in either direction. Sodium-dependent dopamine transporter (Homo sapiens), Q01959. B-score at 10 µM. hit rate 1.3% among 110,000. AID 449768, 2010;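 active = Z score or B-score, a plate-position-corrected score, falls beyond the plate's 99.7% confidence bounds, in either direction; inactive = both scores lie inside the 99.7% bounds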;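 also: scored against the spread of the other compound wells on the same plate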
CYP2C19 inhib: blockers of cytochrome P450 2C19 activity – biochemical, luminescence, ADME assay, primary screen | AID 778, 2007 | hit rate 21% among 96,000 | P33261 | inhibition, % at 5 µM | CYP2C19 Supersomes, luciferin-H EGE luminescence, 30 min;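 active = CYP2C19 inhibition above a set limit at 5 µM in the primary screen, cut at about 50% in these data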;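 also: plate controls were negative control wells for no effect and 2.5 mM tranylcypromine positive control for full effect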
CYP2C9 inh: blockers of cytochrome P450 2C9 activity – biochemical, luminescence, ADME assay, primary screen | P11712 | hit rate 20% among 96,000 | CYP2C9 Supersomes, luciferin-H conversion | inhibition, % at 5 µM;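 active = blocking of liver enzyme CYP2C9 beyond about 50% at 5 µM, limit read from the data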
Target sequence (P11712 whole entry, looked up): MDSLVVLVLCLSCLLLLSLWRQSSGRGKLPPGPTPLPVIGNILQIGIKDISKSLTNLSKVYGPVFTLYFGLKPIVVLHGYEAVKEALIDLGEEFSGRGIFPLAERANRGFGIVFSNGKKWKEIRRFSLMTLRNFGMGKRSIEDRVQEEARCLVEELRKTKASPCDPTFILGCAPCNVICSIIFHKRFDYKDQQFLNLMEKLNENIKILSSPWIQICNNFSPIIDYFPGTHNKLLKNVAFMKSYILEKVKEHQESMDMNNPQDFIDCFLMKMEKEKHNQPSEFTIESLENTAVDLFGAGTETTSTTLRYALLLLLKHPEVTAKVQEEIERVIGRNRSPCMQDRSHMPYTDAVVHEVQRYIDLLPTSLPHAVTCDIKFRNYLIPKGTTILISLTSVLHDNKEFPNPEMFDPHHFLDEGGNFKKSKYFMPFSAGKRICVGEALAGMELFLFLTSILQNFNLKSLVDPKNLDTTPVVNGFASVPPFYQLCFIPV
D1 mod: D1 CRE-luciferase signal change, two-sided – cell-based, HEK293 D1, dopamine EC30, D1 allosteric modulator project, primary screen. hit rate 5.9% among 58,000. dopamine EC30 potentiation; actives deviate in either direction. D(1A) dopamine receptor (Homo sapiens), P21728. B-score at 10 µM. AID 641, 2007;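 active = luminescence count or its row- and column-corrected plate score outside the 99.7% band of the plate's sample wells, on either side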
CYP2C19 act: human CYP2C19 activators, primary screen, biochemical, luminescence; Cytochrome P450 2C19 (Homo sapiens), P33261; recombinant CYP2C19, luciferin-H EGE luminescence; stronger effect = higher value; 0 = fully inhibited enzyme, 1 = untreated enzyme; activation factor at 5 µM; 96,000 tested, under 10 active; AID 1025, 2008;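 active = activation factor of at least 2 at 5 µM in the primary screen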;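 also: 0 = wells with 2.5 mM tranylcypromine and 1 = vehicle-only wells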
CYP2C9 act: human CYP2C9 activators, primary screen, biochemical, luminescence; Cytochrome P450 2C9 (Homo sapiens), P11712; recombinant CYP2C9, luciferin-H conversion; stronger effect = higher value; factor 1 = untreated enzyme, 0 = blocked; activation factor at 5 µM; hit rate 1.4% among 96,000;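 active = activation factor of 2 or more for CYP2C9 at a 5 µM dose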;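 also: 0 = sulfaphenazole-blocked wells and 1 = vehicle-only wells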
Numbers without * were called inactive; / = no result given.

SMILES | DAT uptake mod | CYP2C19 inhib | CYP2C9 inh | D1 mod | CYP2C19 act | CYP2C9 act
Cc1ccc(-c2noc(CN(C(=O)C(c3ccccc3)c3ccccc3)C(C)C)n2)cc1 | 0.023 | 22 | 66* | / | 0.8 | 0.3
Cc1ccc(CNC(N)=S)cc1 | -0.2 | 6 | -6 | / | 0.9 | 1.1
CCC(NC(=O)NCc1ccc2c(c1)OCO2)(C(F)(F)F)C(F)(F)F | -3.4* | 86* | 52* | -0.039 | 0.1 | 0.5
COc1cccc(OC)c1OCCOCCn1cnc2ccccc2c1=O | 0.57 | 77* | 21 | 0.1 | 0.2 | 0.8
O=C(Nc1cccc(Cl)c1)N1CCN(c2ncccn2)CC1 | 0.16 | 89* | 56* | -0.6 | 0.1 | 0.4
COc1ccc(-c2c(C#N)c(N)nc3c2c(=O)n(C)c(=O)n3C)cc1Cl | -0.045 | / | / | / | / | /
Cn1c(=O)c2c(nc(SC3C(=O)CC(C)(C)CC3=O)n2C)n(C)c1=O | -0.00015 | -22 | -32 | 0.24 | 1.2 | 1.3
CCN(CC)c1ccc2cc(-c3nc4ccccc4[nH]3)c(=O)oc2c1 | 0.35 | 44 | 25 | -3.6* | 0.6 | 0.7
CCCCOC1(c2ccccc2)OC(=O)c2ccccc21 (stereo not given) | -0.54 | 55* | 61* | / | 0.4 | 0.4
C=CCNC(=O)c1onc(CSc2cccc(Cl)c2)c1C(=O)O | 0.49 | 12 | 68* | / | 0.9 | 0.3
CC(=O)Oc1ccc(NC(=O)CSc2ccccc2)cc1 | -1.8 | 69* | 53* | 0.47 | 0.3 | 0.5
Cc1cc(C)c2c(N)c(C(=O)NCC3CCCCC3)sc2n1 | -0.77 | 6 | 26 | / | 0.9 | 0.7
Cc1[nH]nc2c1C(c1cccnc1)N(c1ccc(Br)cc1)C2=O (stereo not given) | 0.68 | / | / | 0.28 | / | /
CCOc1cccc2sc(NC(=O)CC)nc12 | -0.16 | 18 | 75* | / | 0.8 | 0.3
CCOC(=O)c1sc(NC(=O)/C=C/c2cnn(C)c2C)c(C(=O)OCC)c1C | / | 6 | 25 | / | 0.9 | 0.8
Cc1nn(-c2cc(C)c3ccccc3n2)c2c1CCC2 | -0.33 | 24 | 10 | 0.18 | 0.8 | 0.9
CCCCNC(=O)c1ccc(NS(=O)(=O)c2ccccc2)cc1 | 0.66 | 35 | 93* | 0.62 | 0.7 | 0.1
Cc1ccccc1Cn1c(=O)n(CCCC(=O)NCc2ccco2)c(=O)c2sccc21 | -0.23 | 89* | 94* | / | 0.1 | 0.1
COc1ccc(C2CC(=O)N3CN(c4ccccc4F)CSC3=C2C#N)cc1OC (stereo not given) | -0.22 | 8 | 84* | -0.49 | 0.9 | 0.2
c1ccc(N2CCN(c3nc4ccccc4n4cnnc34)CC2)cc1 | -0.64 | 65* | 49 | / | 0.3 | 0.5
O=C1C(C=Nc2ccccc2)=C(O)c2ccccc21 | -1.1 | 36 | 32 | / | 0.6 | 0.7
CNC(=O)c1nnn(Cc2ccccc2)c1NC(=O)C(F)(F)F | -1.7 | 2 | 22 | -0.21 | 1 | 0.8
COc1ccc(C(=O)NCC(c2cccnc2)N2CCN(c3ccc(F)cc3)CC2)cc1OC (stereo not given) | 0.055 | / | / | / | / | /
CCOC(=O)c1cnc(SCc2ccc(C(C)(C)C)cc2)nc1N | -0.25 | -6 | 70* | / | 1.1 | 0.3
Cc1cc(C)cc(NC(=O)CCN2CC(C)OC(C)C2)c1 (stereo not given) | -0.89 | 33 | -4 | 0.27 | 0.7 | 1
SMILES | DAT uptake mod | CYP2C19 inhib | CYP2C9 inh | D1 mod | CYP2C19 act | CYP2C9 act
CCOc1ccc(OCC)c(NC(=O)CSCC(=O)O)c1 | -0.93 | 2 | -8 | -0.12 | 1 | 1.1
Cc1ccc(S(=O)(=O)c2nc(N3CCOCC3)sc2Cl)cc1 | -1.1 | 36 | 6 | 2.2 | 0.6 | 0.9
Cc1nn(Cc2ccc(F)cc2)c(C)c1NC(=O)c1cnn2cccnc12 | -0.008 | 41 | -12 | -0.69 | 0.6 | 1.1
OC(COc1ccc2c(c1)CCC2)Cn1cnc2ccccc21 (stereo not given) | 0.64 | 10 | 9 | / | 0.9 | 0.9
CCc1c(C)sc(NC(=O)C2CC2c2ccccc2)c1C(N)=O (stereo not given) | 1.4 | 42 | 22 | / | 0.6 | 0.8
CCCNC(=O)c1ccccc1NC(=O)c1ccccc1N(C)S(=O)(=O)c1ccc(C)cc1 | 0.62 | / | / | / | / | /
CCC(=O)Nc1cc(NC(=O)CSc2ncc(-c3ccc(F)cc3)n2Cc2ccco2)ccc1C | -0.14 | 91* | 95* | 0.23 | 0.1 | 0.1
